# Active and inactive are the calls of the source.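 How the source made its calls: active means compound raises GLP1 secretion from the human gut endocrine cells, with no numeric limit stated; inactive means the rest.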
# Assay: GLP1 release stimulators, primary, NCI-H716, NPC library (AID 1117341); further: reference of the scale not given here
# Conditions: NCI-H716 cells, at 10 µM, active compounds read high
row,SMILES,GLP1 secretion stimulation
1,CN1CCCN=C1COC(=O)C(O)(c1ccccc1)C1CCCCC1 (stereo not drawn),4.8% (inactive)
2,O=C(OCC(O)CO)c1ccccc1Nc1ccnc2cc(Cl)ccc12 (stereo not drawn),-2.3% (inactive)
3,Cc1cc(=O)[nH]c(=S)[nH]1,1.6% (inactive)
4,COc1cccc(OC)c1C(=O)N[C@@H]1C(=O)N2[C@@H]1SC(C)(C)[C@@H]2C(=O)O,-0.3% (inactive)
5,O=C1c2cccc(O)c2C(=O)c2c(O)cccc21,0% (inactive)
6,CC(=O)N(O)CCCCCNC(=O)CCC(=O)N(O)CCCCCNC(=O)CCC(=O)N(O)CCCCCN,-3.6% (inactive)
7,CC1(C)O[C@@H]2C[C@H]3[C@@H]4C[C@H](F)C5=CC(=O)CC[C@]5(C)[C@H]4[C@@H](O)C[C@]3(C)[C@]2(C(=O)CO)O1,1.2% (inactive)
8,COc1cc(NS(=O)(=O)c2ccc(N)cc2)ncn1,-4.1% (inactive)
9,Cc1onc(-c2ccccc2)c1C(=O)N[C@@H]1C(=O)N2[C@@H]1SC(C)(C)[C@@H]2C(=O)O,-3.6% (inactive)
10,CCCCOc1ccc(CC(=O)NO)cc1,-1.1% (inactive)
11,CCC(=O)O[C@H]1[C@H](O[C@@H]2[C@@H](C)[C@H](O[C@H]3C[C@@](C)(OC)[C@@H](O)[C@H](C)O3)[C@@H](C)C(=O)O[C@H](CC)[C@@](C)(O)[C@H](O)[C@@H](C)C(=O)[C@H](C)C[C@@]2(C)O)O[C@H](C)C[C@@H]1N(C)C,-0.1% (inactive)
12,CC(=O)Nc1ccc(OCC(O)CNC(C)C)cc1 (stereo not drawn),-1.9% (inactive)
13,Cc1c(N(C)CS(=O)(=O)O)c(=O)n(-c2ccccc2)n1C,2.4% (inactive)

# Source: PubChem BioAssay
